Assay results as given in PubChem BioAssay AID1159580 (chemical genetic matrix, 2015).
About 2,000 (36%) of roughly 5,500 compounds were called active. About 18% were inconclusive and are not listed. Rule as the data show it: active = normalized growth mostly below about 0.91 (no sharp cut-off); inconclusive = no clear call, values can overlap the other calls; inactive = mostly above about 0.92. This is one part of the list.

Assay: chemical genetic growth profiling, strain panel (AID 1159580);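 also: tested at 20 µM; growth read once vehicle control cultures reached saturation at 30 °C; 1 = growth at the plate median or of vehicle wells; lower values mean less growth of the strain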
Conditions: growth OD
[1] = S. cerevisiae deletion strains, locus YAL013W, strain DEP1, hits give low values
[2] = S. cerevisiae deletion strains, locus YBR229C, strain ROT2, hits give low values
[3] = S. cerevisiae deletion strains, locus YDL101C, strain DUN1, hits give low values
[4] = S. cerevisiae deletion strains, locus YDR150W, strain NUM1, hits give low values
[5] = S. cerevisiae deletion strains, locus YEL061C, strain CIN8, hits give low values
[6] = S. cerevisiae deletion strains, locus YGR078C, strain PAC10, hits give low values
[7] = S. cerevisiae deletion strains, locus YHR030C, strain SLT2, hits give low values
[8] = S. cerevisiae deletion strains, locus YHR087W, strain rtc3, hits give low values
[9] = S. cerevisiae deletion strains, locus YJR043C, strain POL32, hits give low values
[10] = S. cerevisiae deletion strains, locus YJR075W, strain HOC1, hits give low values
[11] = S. cerevisiae deletion strains, locus YLR039C, strain RIC1, hits give low values
[12] = S. cerevisiae deletion strains, locus YLR058C, strain SHM2 (second series), hits give low values
[13] = S. cerevisiae deletion strains, locus YLR085C, strain ARP6, hits give low values
[14] = S. cerevisiae deletion strains, locus YLR262C, strain YPT6, hits give low values
[15] = S. cerevisiae deletion strains, locus YML094W, strain GIM5, hits give low values
[16] = S. cerevisiae deletion strains, locus YMR219W, strain ESC1, hits give low values
[17] = S. cerevisiae deletion strains, locus YMR263W, strain SAP30, hits give low values
[18] = S. cerevisiae deletion strains, locus YNL153C, strain GIM3, hits give low values
[19] = S. cerevisiae deletion strains, locus YNL298W, strain CLA4 (second series), hits give low values
[20] = S. cerevisiae deletion strains, locus YNL322C, strain KRE1, hits give low values
[21] = S. cerevisiae deletion strains, locus YNR030W, strain Alg12, hits give low values
[22] = S. cerevisiae deletion strains, locus YPL055C, strain LGE1, hits give low values
[23] = S. cerevisiae deletion strains, locus YPL241C, strain CIN2, hits give low values
[24] = S. cerevisiae deletion strains, locus YPR135W, strain CTF4, hits give low values

Measured: normalized growth

CC(C)(C)NC(=O)N1CCN(c2nc3ccc(Cl)cc3s2)CC1
active: [7] 0.339 | [13] 0.552 | [19] 0.831 | [23] 0.856
inactive: [1] 0.952 | [2] 0.979 | [3] 1 | [4] 0.966 | [5] 0.943 | [6] 0.962 | [8] 0.967 | [9] 0.976 | [10] 0.981 | S. cerevisiae deletion strains, locus YKL190W, strain CNB1, hits give low values 0.993 | [11] 0.82 | [12] 1.02 | [14] 0.913 | [15] 0.908 | [16] 1 | [17] 0.992 | [18] 0.943 | [20] 1.03 | [21] 0.902 | S. cerevisiae deletion strains, locus YOL006C, strain TOP1, hits give low values 0.739 | [22] 0.928 | [24] 0.662 | S. cerevisiae strains, strain wild type, hits give low values 0.97

CC(C)(C)C1=NN(c2nc3ccc(Cl)cc3s2)C(=O)C1
inactive: S. cerevisiae deletion strains, locus YDR226W, strain ADK1, hits give low values 0.898
active: S. cerevisiae deletion strains, locus YAR019C, strain CDC15, hits give low values 0.484 | S. cerevisiae deletion strains, locus YBL105C, strain PKC1, hits give low values 0.0905 | S. cerevisiae deletion strains, locus YBR135W, strain CKS1, hits give low values 0.0897 | S. cerevisiae deletion strains, locus YBR136W, strain MEC1, hits give low values 0.102 | S. cerevisiae deletion strains, locus YBR160W, strain CDC28, hits give low values 0.111 | S. cerevisiae deletion strains, locus YDL017W, strain CDC7, hits give low values 0.0926 | S. cerevisiae deletion strains, locus YDL028C, strain MPS1, hits give low values 0.105 | [3] 0.496 | S. cerevisiae deletion strains, locus YDL108W, strain KIN28, hits give low values 0.516 | S. cerevisiae deletion strains, locus YDL132W, strain cdc53, hits give low values 0.436 | S. cerevisiae deletion strains, locus YDL214C, strain PRR2, hits give low values 0.104 | S. cerevisiae deletion strains, locus YDR052C, strain DBF4, hits give low values 0.116 | S. cerevisiae deletion strains, locus YDR054C, strain cdc34, hits give low values 0.225 | S. cerevisiae deletion strains, locus YDR477W, strain SNF1, hits give low values 0.11 | S. cerevisiae deletion strains, locus YER123W, strain YCK3, hits give low values 0.0976 | S. cerevisiae deletion strains, locus YER133W, strain GLC7, hits give low values 0.11 | S. cerevisiae deletion strains, locus YFL009W, strain cdc4, hits give low values 0.11 | S. cerevisiae deletion strains, locus YFL029C, strain CAK1, hits give low values 0.0958 | S. cerevisiae deletion strains, locus YFR003C, strain YPI1, hits give low values 0.0998 | S. cerevisiae deletion strains, locus YFR019W, strain FAB1, hits give low values 0.109 | S. cerevisiae deletion strains, locus YFR028C, strain CDC14, hits give low values 0.101 | S. cerevisiae deletion strains, locus YGR040W, strain KSS1, hits give low values 0.121 | S. cerevisiae deletion strains, locus YGR052W, strain FMP48, hits give low values 0.114 | S. cerevisiae deletion strains, locus YGR092W, strain DBF2, hits give low values 0.0994 | [7] 0.106 | S. cerevisiae deletion strains, locus YHR079C, strain IRE1, hits give low values 0.111 | S. cerevisiae deletion strains, locus YHR082C, strain KSP1, hits give low values 0.121 | S. cerevisiae deletion strains, locus YHR205W, strain SCH9, hits give low values 0.00427 | S. cerevisiae deletion strains, locus YIL147C, strain SLN1, hits give low values 0.104 | S. cerevisiae deletion strains, locus YJL095W, strain BCK1, hits give low values 0.104 | S. cerevisiae deletion strains, locus YJL128C, strain PBS2, hits give low values 0.103 | S. cerevisiae deletion strains, locus YJL157C, strain FAR1, hits give low values 0.101 | S. cerevisiae deletion strains, locus YJR016C, strain ILV3, hits give low values 0.118 | S. cerevisiae deletion strains, locus YJR066W, strain TOR1 (second series), hits give low values 0.0988 | S. cerevisiae deletion strains, locus YJR066W, strain TOR1, hits give low values 0.108 | S. cerevisiae deletion strains, locus YKL048C, strain ELM1, hits give low values 0.119 | S. cerevisiae deletion strains, locus YKL067W, strain YNK1, hits give low values 0.144 | S. cerevisiae deletion strains, locus YKL101W, strain HSL1, hits give low values 0.0952 | S. cerevisiae deletion strains, locus YKL193C, strain SDS22, hits give low values 0.093 | S. cerevisiae deletion strains, locus YKL203C, strain TOR2, hits give low values 0.1 | S. cerevisiae deletion strains, locus YLR113W, strain HOG1, hits give low values 0.14 | S. cerevisiae deletion strains, locus YLR133W, strain CKI1, hits give low values 0.107 | S. cerevisiae deletion strains, locus YLR403W, strain SFP1, hits give low values 0.00206 | S. cerevisiae deletion strains, locus YML070W, strain DAK1, hits give low values 0.1 | S. cerevisiae deletion strains, locus YMR001C, strain CDC5, hits give low values 0.15 | S. cerevisiae deletion strains, locus YMR205C, strain PFK2 (second series), hits give low values 0.0849 | S. cerevisiae deletion strains, locus YMR277W, strain FCP1, hits give low values 0.262 | S. cerevisiae deletion strains, locus YNL006W, strain LST8, hits give low values 0.12 | S. cerevisiae deletion strains, locus YNL020C, strain ARK1, hits give low values 0.107 | S. cerevisiae deletion strains, locus YNL161W, strain CBK1, hits give low values 0.429 | S. cerevisiae deletion strains, locus YNL183C, strain NPR1, hits give low values 0.105 | S. cerevisiae deletion strains, locus YNL207W, strain RIO2, hits give low values 0.179 | S. cerevisiae deletion strains, locus YNL222W, strain SSU72, hits give low values 0.504 | S. cerevisiae deletion strains, locus YNL307C, strain MCK1 (second series), hits give low values 0.107 | S. cerevisiae deletion strains, locus YOL078W, strain AVO1, hits give low values 0.0851 | S. cerevisiae deletion strains, locus YOL136C, strain PFK27, hits give low values 0.111 | S. cerevisiae deletion strains, locus YOR061W, strain CKA2, hits give low values 0.0975 | S. cerevisiae deletion strains, locus YOR119C, strain RIO1, hits give low values 0.114 | S. cerevisiae deletion strains, locus YOR231W, strain MKK1, hits give low values 0.104 | S. cerevisiae deletion strains, locus YOR329C, strain SCD5, hits give low values 0.299 | S. cerevisiae deletion strains, locus YPL031C, strain PHO85, hits give low values 0.0965 | S. cerevisiae deletion strains, locus YPL153C, strain RAD53, hits give low values 0.0988 | S. cerevisiae deletion strains, locus YPL204W, strain HRR25, hits give low values 0.11 | S. cerevisiae deletion strains, locus YPL209C, strain IPL1, hits give low values 0.0986 | S. cerevisiae deletion strains, locus YPL256C, strain CLN2, hits give low values 0.121 | S. cerevisiae deletion strains, locus YPR025C, strain CCL1, hits give low values 0.124 | S. cerevisiae deletion strains, locus YPR106W, strain ISR1, hits give low values 0.199 | S. cerevisiae deletion strains, locus YPR111W, strain DBF20, hits give low values 0.463 | S. cerevisiae deletion strains, strain NNK1, hits give low values 0.106 | S. cerevisiae deletion strains, strain TSCII, hits give low values 0.48

O=C(c1ccccc1)C1CCN(c2ccc(C(F)(F)F)cc2[N+](=O)[O-])CC1
inactive: [1] 0.995 | [2] 1.01 | [3] 0.995 | S. cerevisiae deletion strains, locus YDL134C, strain PPH21, hits give low values 1.01 | [4] 1 | [5] 1 | [6] 0.982 | [7] 1.02 | [8] 0.98 | [9] 1 | [10] 0.946 | [11] 1.02 | [12] 0.997 | [13] 0.953 | [14] 1.01 | [15] 1.01 | [16] 0.996 | [17] 0.998 | S. cerevisiae deletion strains, locus YMR307W, strain GAS1, hits give low values 0.991 | [18] 0.991 | [19] 1.02 | [20] 1.01 | [21] 1.04 | [22] 0.999 | [23] 0.931 | [24] 0.978
